Vc quorum ag: quorum light induction in luxS cqsA deficient V. cholerae; hit rate 0.16% among 350,000; V. cholerae BH1578 lux reporter, luminescence, 6 h; activation, % at 18.7 µM; in the data active means activation mostly above about 9.7%, no sharp cut-off
PrPC surface inh: inhibitors of human cell surface prion protein PrPC | TR-FRET read-out | inhibition, % at 13.8 µM | hit rate 0.43% among 370,000; in the data active means inhibition above about 24%
3CLpro inhibitor: SARS-CoV 3CLpro protease inhibition. inhibition, % at 6 µM. AID 1706. hit rate 0.14% among 290,000. P0C6X7. recombinant SARS-CoV 3CLpro, quenched FRET peptide cleavage; in the data active means inhibition above about 12%
PrP 5UTR inh: inhibition of PrP 5' UTR reporter expression | cell-based PrP 5' UTR mRNA reporter, plate reader | inhibition, % (test concentration not listed) | hit rate 0.35% among 340,000 | AID 488862; in the data active means inhibition above about 52%
PfHsp40 yeast: rescue of PfHsp40-mediated yeast toxicity | S. cerevisiae expressing PfHsp40, growth rescue, ATP luminescence | growth rescue, % at 12.5 µM | hit rate 0.68% among 340,000; in the data active means growth rescue above about 28%, passing the limit was not always enough;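 further: yeast W303a lacking pdr1 and pdr3 grown in galactose medium; growth measured after three days at 30 °C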
PriA SSB inh: blocks PriA binding to SSB C-terminal tail; AlphaScreen SSBct-PriA binding, biotinylated peptide; inhibition, % at 33 µM; hit rate 0.6% among 430,000; AID 1272365; in the data active means inhibition mostly above about 37%, no sharp cut-off; inactive means mostly below about 20%
Large screens that a line does not name were inactive; ! = not active in a repeat. Most compounds without a hit are left out; they make up all but 1.6% or so of the library.

CC(=O)Nc1cccc(NC(=O)CSc2nc(C3CC3)nc3ccccc23)c1	none
C=CCC[C@@H](Cc1ccc(F)cc1)C(=O)OC[C@H]1CCCN1C(=O)[C@@H](CC=C)CC(=O)N[C@H](CO)Cc1ccccc1	PfHsp40 yeast 38.6 (no result: 3CLpro inhibitor)
CCCN1CCCc2cc(CCNS(=O)(=O)c3ccccc3Br)ccc21	PriA SSB inh active! (no result: Vc quorum ag, PrPC surface inh, 3CLpro inhibitor, PrP 5UTR inh, PfHsp40 yeast)
COc1c[nH]c(C(=O)Nc2cccc(F)c2)cc1=O	none (no result: Vc quorum ag, PrPC surface inh, 3CLpro inhibitor, PrP 5UTR inh, PfHsp40 yeast)
NS(=O)(=O)c1ccc(NN=C2CCCCC2C2CCCCC2)c([N+](=O)[O-])c1 (configuration not stated)	PriA SSB inh 40 (no result: Vc quorum ag, PrPC surface inh, 3CLpro inhibitor, PrP 5UTR inh, PfHsp40 yeast)
CSc1ccccc1OCc1cc(C(=O)N2CCN(c3ccccc3)CC2C)no1 (configuration not stated)	none
COc1ccc(Cl)cc1NC(=O)c1cc(=O)c(OC)co1	none (no result: Vc quorum ag, PrPC surface inh, 3CLpro inhibitor, PrP 5UTR inh, PfHsp40 yeast)
O=C(CSc1cccc2cccnc12)c1ccc(-c2ccccc2)cc1	none (no result: Vc quorum ag, PrPC surface inh, 3CLpro inhibitor, PrP 5UTR inh, PfHsp40 yeast)
CCCN1CCCc2cc(CCNS(=O)(=O)Cc3ccccc3Cl)ccc21	PriA SSB inh 72 (no result: Vc quorum ag, PrPC surface inh, 3CLpro inhibitor, PrP 5UTR inh, PfHsp40 yeast)
Cc1c(C)c2cccnc2c2ncccc12	PrP 5UTR inh 58.6, PfHsp40 yeast 75.7, PriA SSB inh 99.2 (no result: PrPC surface inh, 3CLpro inhibitor)
O=C(CSc1ccc(-c2ccncc2)nn1)N1CCCc2ccccc21	none (no result: Vc quorum ag, PrPC surface inh, 3CLpro inhibitor, PrP 5UTR inh, PfHsp40 yeast)
Cn1c(=O)c2c(ncn2CC(=O)Nc2cc(-c3ccco3)nn2CCO)n(C)c1=O	none (no result: Vc quorum ag, PrPC surface inh, 3CLpro inhibitor, PrP 5UTR inh, PfHsp40 yeast)
COC1=C(c2ccccc2)C(=O)c2ccccc2C1=O	PfHsp40 yeast 224
Fc1ccc(NC(=S)N2CCCc3ccccc32)cc1	PriA SSB inh 41.3
CCOC(=O)/C(=N/Nc1ccc(Br)cc1)N1CC(C)OC(C)C1 (configuration not stated)	PrPC surface inh 31.6, PfHsp40 yeast 36.3 (no result: Vc quorum ag, 3CLpro inhibitor)
Cc1cc(C)cc(NS(=O)(=O)c2ccc(-c3cnc(C4CC4)o3)cc2)c1	PrP 5UTR inh 67.1
O=C(CSc1ncnc2c1cnn2-c1ccc(Cl)cc1)N1CCCc2ccccc21	none (no result: Vc quorum ag, PrPC surface inh, 3CLpro inhibitor, PrP 5UTR inh, PfHsp40 yeast)
O=C(C1CC1(c1ccccc1)c1ccccc1)N1CCOCC1 (configuration not stated)	PriA SSB inh 55
Cc1c(Cl)ccc2sc(N(CCCn3ccnc3)C(=O)COc3ccccc3)nc12	PriA SSB inh 43 (no result: Vc quorum ag, PrPC surface inh, 3CLpro inhibitor, PrP 5UTR inh, PfHsp40 yeast)
Cc1cccc(Nc2ccc(S(=O)(=O)N3CCOCC3)cc2[N+](=O)[O-])c1	none (no result: 3CLpro inhibitor)
COc1ccccc1Nc1ccc(S(=O)(=O)N2CCCCC2)cc1[N+](=O)[O-]	PriA SSB inh 63.2
C=C(C)C1CC=C(C)C(=NNc2ccccc2[N+](=O)[O-])C1 (configuration not stated)	PriA SSB inh 40.7 (no result: Vc quorum ag, PrPC surface inh, 3CLpro inhibitor, PrP 5UTR inh, PfHsp40 yeast)
COc1ccc(NC(=S)c2ccc3ccccc3n2)cc1	PriA SSB inh 44.3 (no result: PrPC surface inh)
N#C/C(=N\Nc1ccc(Cl)cc1)C(=O)c1ccccc1	none (no result: PriA SSB inh)
CCOc1cc(/C=C\[N+](=O)[O-])ccc1OCC(=O)N1CCOCC1	PfHsp40 yeast 34.9
O=C(O)CCCNc1cc(N2CCN(C(=O)c3ccco3)CC2)c2noc3c2c1C(=O)c1ccccc1-3	PriA SSB inh 40.6
O=C(c1ccc(N2CCCCC2)c([N+](=O)[O-])c1)N(Cc1ccccc1)c1ccccn1	PriA SSB inh 52
Cc1cc(NC(=O)C(=O)NCCN2CCC(O)CC2)ccc1N1CCCC1=O	none (no result: Vc quorum ag, PrPC surface inh, 3CLpro inhibitor, PrP 5UTR inh, PfHsp40 yeast)
COc1ccc(-c2cc(=O)oc3c(C)c(O)c(CN(C)C)cc23)cc1	PfHsp40 yeast 45.5
COc1ccc(-c2cc(=O)oc3c(C)c(OCC(=O)N(C)C)ccc23)cc1	none
COc1ccccc1NS(=O)(=O)c1ccc(NN=C2CCCCC2)c([N+](=O)[O-])c1	PriA SSB inh 62
COc1ccc2nc(Nc3nc(CSc4nc5ccccc5[nH]4)cc(=O)[nH]3)nc(C)c2c1	none
CC(C)(C)c1ccc(/C=N/OCC(=O)NCc2ccc(F)cc2)cc1	PfHsp40 yeast 74 (no result: PriA SSB inh)
CC(=O)N(CC(C)C(=O)O)c1c(I)cc(I)c(N)c1I (configuration not stated)	none (no result: 3CLpro inhibitor)
O=C1NC(=O)C(=Cc2ccccc2OCCOc2ccc([N+](=O)[O-])cc2)C(=O)N1	PfHsp40 yeast 45 (no result: PrPC surface inh)
O=C(/C=C/c1cccs1)NCCn1ccnc1-c1ncccn1	PriA SSB inh 116 (no result: Vc quorum ag, PrPC surface inh, 3CLpro inhibitor, PrP 5UTR inh, PfHsp40 yeast)
CCOC(=O)C1(Cc2ccccc2)CCCN(CCO)C1 (configuration not stated)	none
CN(C)[C@@H](CNC(=O)C(=O)Nc1ccc2c(c1)OCO2)c1cccs1	none (no result: Vc quorum ag, PrPC surface inh, 3CLpro inhibitor, PrP 5UTR inh, PfHsp40 yeast)
S=C(NCCCCNC(=S)NCc1ccccc1)NCc1ccccc1	none
N#CC1C(=N)Cc2ccccc2-c2ccccc21 (configuration not stated)	PfHsp40 yeast 39 (no result: 3CLpro inhibitor)
Cc1c(CCC(=O)O)c(=O)oc2c(C)c3occ(-c4ccc(Cl)cc4)c3cc12	none
O=C1C[C@@]2(CCN(S(=O)(=O)c3ccccc3Br)C2)Oc2ccccc21	none (no result: Vc quorum ag, PrPC surface inh, 3CLpro inhibitor, PrP 5UTR inh, PfHsp40 yeast)
COc1ccc(C(=S)Nc2ccc(C)cc2)cc1	none
CCOc1ccc(-c2cc(=O)n(CC(=O)Nc3ccc4c(c3)OCO4)cn2)cc1	none (no result: Vc quorum ag, PrPC surface inh, 3CLpro inhibitor, PrP 5UTR inh, PfHsp40 yeast)
O=C(CN1C(=O)COc2ccccc21)c1cccc(Cl)c1	none
COc1ccccc1CNC(=O)C1=Cc2cc(Cl)cc(OC)c2OC=C1	none (no result: Vc quorum ag, PrPC surface inh, 3CLpro inhibitor, PrP 5UTR inh, PfHsp40 yeast)
O=C(NCCn1ccnc1-c1ncccn1)c1ccccc1Cl	PriA SSB inh 78 (no result: Vc quorum ag, PrPC surface inh, 3CLpro inhibitor, PrP 5UTR inh, PfHsp40 yeast)
CCCC(CCC)=NNc1ccc(S(=O)(=O)Nc2ccccc2OC)cc1[N+](=O)[O-]	PriA SSB inh 41
COc1ccc(C(=O)N2CCN(c3nccn3-c3ccc(C)cc3)CC2)c(OC)c1	PriA SSB inh 38 (no result: Vc quorum ag, PrPC surface inh, 3CLpro inhibitor, PrP 5UTR inh, PfHsp40 yeast)
Cc1sc2ncnc(SCC(=O)Nc3c(F)cccc3F)c2c1C	none (no result: Vc quorum ag, PrPC surface inh, 3CLpro inhibitor, PrP 5UTR inh, PfHsp40 yeast)
Cc1ccc(NC(=S)NN=Cc2ccc([N+](=O)[O-])s2)cc1	PriA SSB inh 62 (no result: Vc quorum ag, PrPC surface inh, 3CLpro inhibitor, PrP 5UTR inh, PfHsp40 yeast)
CS(=O)(=O)c1ccc(CCC(=O)Nc2ccc(CC(=O)NCC(F)(F)F)cc2)cc1	none (no result: Vc quorum ag, PrPC surface inh, 3CLpro inhibitor, PrP 5UTR inh, PfHsp40 yeast)
